Here are results for four compounds from PubChem BioAssay AID1259339 (Broad Institute, 2017).

A number with no mark means an inactive call. The source made the active and inactive calls.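 How the source made its calls: active means fitted AC50 no higher than ten times the top tested dose (cut at about 90 µM in these data); inconclusive means flat curve with 30 to 70% signal loss, or bad fit; inactive means AC50 beyond ten times the top dose.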

The assay in a line: TruHit bead signal quenchers or artefacts – biochemical, TruHit kit, artefact control, dose response (AID 1259339). Particulars: TruHit alphaLISA kit signal interference counterscreen; series mostly up to 80 µM; activity change, negative = signal loss: at the top concentration. Background: Alpha assays give light when donor and acceptor beads are brought close together.
On to `O=C(NCCc1ccccc1)c1cc2cccnc2n(Cc2ccccc2)c1=O`, for which the “activity change, negative = signal loss” value was -4.4%.

Turning to `Cc1ccc(S(=O)(=O)Cc2ccc(C(=O)N3CCC4(CC3)OCCO4)o2)cc1`, the “activity change, negative = signal loss” value is -4.38%.

For the compound `O=C(NC1(C(F)(F)F)Oc2ccc(Cl)cc2O1)N1CCC2(CC1)OCCO2` (centres undefined), the AC50 is over 160 µM.

Consider `Nc1c(C(=O)NCc2ccco2)c2nc3ccccc3nc2n1CCN1CCOCC1`, for which the AC50 was 56.6 µM (active).

In general, AC50 refers to the concentration at which the activity in the assay is half-maximal.
